Bioassay records: PubChem BioAssay, National Center for Advancing Translational Sciences (NCATS)
uPA surface inh = blocks generation of uPA at the cell surface; cell surface uPA generation assay, qHTS; Potency, µM (top dose mostly 38.3 µM), for the others: at the top dose activity change, negative = inhibition, most hits filed as inhibitors; 330,000 tested, 0.31% active; AID 540303; active = well fitted inhibition curve with a large enough effect; inconclusive = small, poorly fitted or top-dose-only effect; inactive = no such curve, though single readings can be large or run the other way; tested in mouse RAW 264.7 cells; also: % is scaled to controls: 0 for no effect and ±100 for the full control effect; nearly all actives have a fitted effect of over 55% in size
ELG1 genotox = inducers of genotoxicity in HEK293T ELG1-luciferase cells; AID 504466; Potency, µM (highest dose often 46 µM), inactives show at the highest dose activity change, positive = activation, most hits filed as activators; 330,000 tested, 1.3% active; HEK293T ELG1-luciferase reporter, luminescence, 16 h; also: % of control where 0% means no effect; nearly all actives have a fitted effect of over 60% in size
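DMSO vehicle served as control against compound-treated ELG1-luciferase HEK293T cells; exposure lasted 16 hr at 37 °C and 5% CO2, followed by ONE-Glo luminescence detection after 30 min.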
Rab9 promoter act = activators of Rab9 promoter. 320,000 tested, 2.8% active. Huh7 Rab9 promoter-luciferase reporter, luminescence, 24 h. AID 485297. Potency, µM (highest dose often 9.22 µM), for inactives: at the top dose activation, negative = inhibition, usual class: activators; also: % of control where 0% means no effect; nearly all actives have a fitted effect of over 60% in size
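Cell-based reporter: Huh7 stable for Rab9 promoter-driven luciferase, plated in reduced-serum medium with 10% FBS at 1500 cells/well, compound-treated 24 h at 37 °C, luminescence read after 10 min reagent.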
FLuc counter = firefly luciferase modulation, counter-screen for miR-21 project | Potency, µM (doses to about 57.5 µM), for inactives: at the highest dose activity change, negative = inhibition, usual class: inhibitors | P08659 | purified FLuc, Km substrates, luminescence inhibition | 360,000 tested, 6.9% active;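 also: plate controls were vehicle for no effect and reference inhibitor for full effect; nearly all actives have a fitted effect of over 55% in size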
Target sequence (P08659 whole entry, looked up): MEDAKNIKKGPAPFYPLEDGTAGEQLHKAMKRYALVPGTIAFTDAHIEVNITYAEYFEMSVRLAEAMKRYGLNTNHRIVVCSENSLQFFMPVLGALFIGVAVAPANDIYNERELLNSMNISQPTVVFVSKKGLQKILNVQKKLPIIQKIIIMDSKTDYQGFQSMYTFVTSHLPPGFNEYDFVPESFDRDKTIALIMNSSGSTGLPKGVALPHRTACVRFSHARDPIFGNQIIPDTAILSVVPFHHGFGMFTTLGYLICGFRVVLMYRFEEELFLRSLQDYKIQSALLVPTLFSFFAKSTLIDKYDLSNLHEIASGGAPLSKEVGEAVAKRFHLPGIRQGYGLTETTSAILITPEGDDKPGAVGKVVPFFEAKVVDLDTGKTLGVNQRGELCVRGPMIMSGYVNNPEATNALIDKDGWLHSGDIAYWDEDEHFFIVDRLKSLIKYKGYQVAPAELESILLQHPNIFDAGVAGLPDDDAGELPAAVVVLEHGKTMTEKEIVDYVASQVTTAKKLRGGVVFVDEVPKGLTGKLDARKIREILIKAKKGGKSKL
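Purified P. pyralis luciferase (10nM final) with 10uM D-luciferin and 10uM ATP (Km levels) in 50mM Tris acetate pH 7.5, 10mM Mg acetate, 0.01% Tween-20, 0.05% BSA; qHTS 6-point titration, ~60 µM downward; luminescence read.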
SMN2 splice up = SMN2 splice variant enhancement; HEK293 SMN2-luciferase splicing reporter, luminescence, 30-36 h; Potency, µM (titrated, usually from 46.1 µM), for inactives: at the top dose activity change, positive = activation, most hits filed as activators; 210,000 tested, 2.8% active; AID 1458; also: % of control where 0% means no effect; nearly all actives have a fitted effect of over 55% in size
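HEK293 cells carry an SMN2 […]–luciferase reporter in which exon 7 inclusion puts luciferase in frame. Cells were plated 10-12 h before compound addition, then incubated 30-36 h at 37C. ONE-Glo luminescence was read; sodium butyrate at 4.5 mM final served as control.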
NPC1 prom act = NPC1 promoter activation; Huh7 NPC1 promoter luciferase reporter, 24 h; Potency, µM (titrated, usually from 9.22 µM), inactives show top-dose activation, usual class: activators; 320,000 tested, 2.4% active; also: % of control where 0% means no effect; nearly all actives have a fitted effect of over 60% in size
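Luminescence read-out of NPC1 promoter-driven luciferase in stably transfected Huh7 cells; compounds delivered in DMSO and left 24 h at 37C, 5% CO2, qHTS titration format.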
The depositor's hits bear a star; ? = inconclusive; nt = not tested or not shown; [ ] = dose if it differs, or a comment. An excerpt weighted towards active compounds, which were near 7.3% of everything screened. Unless noted, calls follow the shape of the dose curve; as a rule, active = well fitted curve in the direction sought with a large enough effect; inconclusive = small, poorly fitted or top-dose-only effect, or another doubt; inactive = no such curve, though single readings can be large; an effect the other way counts as inactive or inconclusive. Potency is read from the fitted curve at half-maximal effect.

SMILES | uPA surface inh | ELG1 genotox | Rab9 promoter act | FLuc counter | SMN2 splice up | NPC1 prom act
CCCOc1cccc(-c2cc(C(=O)NN)c3ccccc3n2)c1 | 12% | -2% | 2% | 21µM* | -83% | 1%
COc1ccc([C@]23Cc4ccccc4C(O2)c2c(c4ccc(OC)cc4oc2=O)O3)cc1 | nt | nt | 2%[1.84 µM] | 3.1µM* | nt | 19%[1.84 µM]
O=C(CN1CCN(Cc2cccc(F)c2)CC1)Nc1ccccc1F | 9% | 2% | -19% | 1% | nt | 2%
Cc1ccc(C)c(CN2C(=O)c3ccccc3S(=O)c3ccc(C(=O)N4CCN(c5ccccn5)CC4)cc32)c1 (stereo not given) | -10% | -14% | 1% | 0% | 4.5µM* | -5%
CC1=CS(=O)(=O)CC1SC(=S)N(C)C1CCS(=O)(=O)C1 (stereo not given) | 7% | 0% | -2% | 2% | 1% | -3%
O=C(ON=C1CCN(S(=O)(=O)c2ccccc2)CC1)c1ccc(F)cc1 | 0% | 0% | 3% | -15% | -6% | -4%
COc1ccc(C(=O)NCCn2cc(SCC(=O)NCc3ccco3)c3ccccc32)cc1 | 9% | 5% | ? | 17µM* | -50% | 20%
COc1ccc(/C=C2\Oc3cc(OCC(=O)N4CCC[C@H]4C(=O)O)ccc3C2=O)c(OC)c1OC | -5% | 7% | 1% | ? | nt | -5%
CC(=O)c1c(C)[nH]c(C2=NNC(=NCc3ccccc3)SC2)c1C | 7% | ? | -7% | -10% | -19% | 3%
Cc1ccccc1CN1C(=O)c2ccccc2Sc2ccc(C(=O)NCc3ccccc3)cc21 | nt | nt | nt | -9% | nt | nt
CCOc1ccc(C(=O)N/N=C(\c2ccccc2)c2ccccn2)cc1 | -10% | 6% | -19% | 19µM* | -63% | -22%
CC(C)CCN(Cc1ccco1)C(=O)Cn1ncc2c([nH]c3ccccc32)c1=O | nt | nt | nt | -18% | nt | nt
Cc1ccc(OCC(=O)Nc2ccc3c(c2)CCC3)c([N+](=O)[O-])n1 | 2% | ? | 23% | 27µM* | 17% | 24%
COc1ccc(/C=C/C(=O)NC2=NCCS2)cc1OC | 2% | ? | 4µM* | -11% | ? | 2.8µM*
Cc1ccccc1-c1noc(-c2nnn(-c3ccccc3C)c2N)n1 | nt | nt | nt | -11% | nt | nt
NC(=O)N/N=C/c1cn(-c2ccccc2)nc1-c1ccccc1 | -8% | ? | 17% | 6.7µM* | ? | 19%
CCNC(=O)c1c(NC(=O)c2cc(=O)c3ccc(C)c(C)c3o2)sc2c1CCCC2 | nt | nt | nt | 0% | 0% | nt
Clc1cccc(-c2nc(-c3ccccn3)no2)c1 | -11% | ? | 0.1µM* | 0.34µM* | 0.71µM* | 0.32µM*
COCCCn1c(C(=O)NCCN2CCOCC2)cc2c(=O)n3ccccc3nc21 | -4% | 10% | -2% | 2.7µM* | nt | -4%
Cc1ccc(/C=N/NC(=S)N2CCOCC2)cc1 | -1% | ? | 5% | 15µM* | 34% | 12%
Cn1ccnc1C[C@@](C)(O)c1ccccc1 | nt | nt | nt | nt | -12%[9.22 µM] | nt
CC(C)C(=O)Nc1ccc2oc(-c3cc(F)c(F)cc3Cl)nc2c1 | 2% | ? | ? | ? | ? | ?
Cc1ccc(S(=O)(=O)Nc2nc(-c3ccccc3)cs2)cc1 | 5% | 5% | 3% | -1% | nt | -1%
O=C(COC(=O)C1CCN(S(=O)(=O)c2cccs2)CC1)Nc1ccccc1 | 3% | 0% | 1% | -2% | 10% | -5%
Cc1ccc(NC(=O)NCc2ccccn2)cc1 | 1% | ? | 7% | -16% | -3% | 13%
C/C(=N\Nc1ccc(C(=O)O)cc1)c1ccc2c(c1)Nc1ccccc1S2 | 6% | 11% | ? | 2.1µM* | nt | ?
S=C(Nc1ccc2[nH]ccc2c1)NC1CCCCC1 | -37% | 11% | 2.5µM* | 13µM* | nt | 2.5µM*
COCC1CCCCN1C(=O)c1ccc2oc(CCc3ccccc3)nc2c1 (stereo not given) | 0% | ? | ? | ? | nt | ?
CCC(=O)c1ccc(OCC(=O)Nc2cccc(S(=O)(=O)N(C)c3ccccc3)c2)cc1 | -15% | 1% | -4% | 15µM* | nt | -7%
